The values that follow come from publication PMC4336329 (PLoS ONE, 2015).

In all, about 310,000 compounds went through this assay and about 14,000 (4.5%) showed an effect of 50% or more. The effect is printed as a negative number. The entries come from a sample that favours strong results as a whole.
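Also: peak tail current of the secondary pulse compared with the same well before compound.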

The target of the experiment is human ether-à-go-go-related gene (hERG) potassium channel (human, UniProt Q12809). As to the kind of experiment: primary screen, population patch clamp on CHO cells stably expressing hERG; higher = less effect of the substance.
Chain of human ether-à-go-go-related gene (hERG) potassium channel (Q12809 whole entry, looked up): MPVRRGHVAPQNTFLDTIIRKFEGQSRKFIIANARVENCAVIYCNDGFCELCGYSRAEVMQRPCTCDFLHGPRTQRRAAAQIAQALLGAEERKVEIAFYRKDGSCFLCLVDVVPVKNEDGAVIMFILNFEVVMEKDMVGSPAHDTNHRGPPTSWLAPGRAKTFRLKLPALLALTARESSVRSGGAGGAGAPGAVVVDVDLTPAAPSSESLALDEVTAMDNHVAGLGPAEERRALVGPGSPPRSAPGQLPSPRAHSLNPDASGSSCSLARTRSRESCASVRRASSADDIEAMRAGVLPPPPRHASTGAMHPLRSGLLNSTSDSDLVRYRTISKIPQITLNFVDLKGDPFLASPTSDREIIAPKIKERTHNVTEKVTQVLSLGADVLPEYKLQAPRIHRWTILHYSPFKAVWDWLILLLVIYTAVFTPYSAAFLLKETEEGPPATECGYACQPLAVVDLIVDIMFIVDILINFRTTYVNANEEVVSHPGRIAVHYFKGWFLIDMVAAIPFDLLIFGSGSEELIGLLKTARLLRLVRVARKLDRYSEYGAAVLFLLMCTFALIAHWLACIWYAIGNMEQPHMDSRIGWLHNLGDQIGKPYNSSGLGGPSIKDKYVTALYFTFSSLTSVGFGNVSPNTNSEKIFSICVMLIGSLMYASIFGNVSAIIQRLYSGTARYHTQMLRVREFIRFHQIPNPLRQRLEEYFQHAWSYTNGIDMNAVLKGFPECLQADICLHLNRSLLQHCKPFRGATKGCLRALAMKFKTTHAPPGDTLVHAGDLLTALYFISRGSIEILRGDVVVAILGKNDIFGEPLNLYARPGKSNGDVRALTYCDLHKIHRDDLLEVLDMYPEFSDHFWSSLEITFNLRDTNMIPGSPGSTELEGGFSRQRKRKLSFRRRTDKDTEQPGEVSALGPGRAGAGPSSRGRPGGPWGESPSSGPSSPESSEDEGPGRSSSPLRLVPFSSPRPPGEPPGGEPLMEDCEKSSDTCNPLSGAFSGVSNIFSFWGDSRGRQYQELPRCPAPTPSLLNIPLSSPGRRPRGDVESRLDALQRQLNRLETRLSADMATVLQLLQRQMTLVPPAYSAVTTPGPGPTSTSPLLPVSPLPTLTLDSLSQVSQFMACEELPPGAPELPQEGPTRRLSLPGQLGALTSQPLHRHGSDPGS
Take `COCCN(C(=O)CSc1nnc(C)n1-c1ccc(C)cc1)c1c(N)n(Cc2ccccc2)c(=O)[nH]c1=O`: the “hERG current change (%, negative = inhibition) at 10uM” value was -2.83%.

In the case of `CCn1cnc2c1c(=O)n(CC(=O)Nc1ccc(C(N)=O)cc1)c(=O)n2Cc1ccccc1`, the “hERG current change (%, negative = inhibition) at 10uM” value is 13.8%.

On to `Cc1ccc(C)c(N2CCN(S(=O)(=O)c3ccc4c(c3)CC(=O)N4C)CC2)c1`, for which the “hERG current change (%, negative = inhibition) at 10uM” value is on record as -19.4%.

Consider `OC(CN1CCN(Cc2ccccc2)CC1)c1ccccc1` (centres unmarked), for which the “hERG current change (%, negative = inhibition) at 10uM” value is given as -30.3%.

Regarding `CC(=O)Nc1ccc(Nc2ncnc3c2cnn3-c2cccc(C)c2)cc1`, the “hERG current change (%, negative = inhibition) at 10uM” value amounted to 10%.

As for `O=C(c1ccc(F)c(S(=O)(=O)N2CCOCC2)c1)N(CCc1ccccc1)Cc1ccccc1`, the “hERG current change (%, negative = inhibition) at 10uM” value is given as -68.3%.

Regarding `COc1ccc(C(=O)Nc2c3c(nn2-c2ccc([N+](=O)[O-])cc2)CS(=O)(=O)C3)cc1`, the “hERG current change (%, negative = inhibition) at 10uM” value came to -9.85%.

With `Cc1cc(C)c(NC(=O)CSc2ccc(-c3ccccn3)nn2)c(C)c1`, the “hERG current change (%, negative = inhibition) at 10uM” value is on record as 17.9%.

Take `Cc1ccc(NC(=O)COC(=O)CCc2c[nH]c(=O)[nH]2)cc1`: the “hERG current change (%, negative = inhibition) at 10uM” value is 1.45%.

`O=S(=O)(c1ccccc1)N(CC(O)CN1CCOCC1)c1ccccc1` (centres unmarked): the “hERG current change (%, negative = inhibition) at 10uM” value is listed as 18.6%.

As to `CCOC(=O)N1CCN(C(=O)/C=C/c2ccc([N+](=O)[O-])cc2)CC1`, the “hERG current change (%, negative = inhibition) at 10uM” value is -70.6%.

As to `O=C(CSc1nc2c(c(C(F)(F)F)n1)CCc1ccccc1-2)NCc1ccc(F)cc1`, the “hERG current change (%, negative = inhibition) at 10uM” value came out at 14.2%.

Regarding `CC(C)Oc1ccc(CN2CCCC(CO)(Cc3ccc(F)cc3)C2)cc1` (centres unmarked), the “hERG current change (%, negative = inhibition) at 10uM” value is -58.7%.

With `O=C(N/N=C/c1cccnc1)c1ccc(Cn2cc([N+](=O)[O-])cn2)o1`, the “hERG current change (%, negative = inhibition) at 10uM” value is on record as -8.7%.

As for `CCC1C(=O)N=C(SCC(=O)Nc2cccc3ccccc23)NC1=O` (centres unmarked), the “hERG current change (%, negative = inhibition) at 10uM” value was -7.84%.

Consider `Cc1cc(OCC(=O)NCc2cccnc2)c2c3c(c(=O)oc2c1)CCCC3`, for which the “hERG current change (%, negative = inhibition) at 10uM” value is reported as -40.1%.

For `Cn1ccs/c1=N\S(=O)(=O)c1ccc(C(C)(C)C)cc1`, the “hERG current change (%, negative = inhibition) at 10uM” value is -11.5%.

For `O=C(CN1CCN(C(=O)c2ccco2)CC1)Nc1ccc(Br)cc1`, the “hERG current change (%, negative = inhibition) at 10uM” value was found to be 5.38%.

`CCCCCC(=O)N/N=C(\C)c1ccc(Cl)cc1`: the “hERG current change (%, negative = inhibition) at 10uM” value was 9.87%.

In the case of `C#CC[N+](C)(C)CCCCCCCCC.[Br-]`, the “hERG current change (%, negative = inhibition) at 10uM” value is -54.9%.

Take `CC(=O)N1CCN(CCN=CC2=C(O)CC(c3ccco3)CC2=O)CC1` (centres unmarked): the “hERG current change (%, negative = inhibition) at 10uM” value is 1.17%.

For the molecule `CN1CCN(C(CNC(=O)C(=O)Nc2ccc3c(c2)OCCO3)c2ccc(F)cc2)CC1` (centres unmarked), the “hERG current change (%, negative = inhibition) at 10uM” value was -46.2%.

In the case of `COc1cc(C(=O)N(C)CCOc2ccccc2)ccc1OCC(=O)Nc1cccc(C(F)(F)F)c1`, the “hERG current change (%, negative = inhibition) at 10uM” value is -14.2%.

Take `CCN(Cc1ccccc1)C(=O)CCc1nc(-c2ccc(C)cc2)no1`: the “hERG current change (%, negative = inhibition) at 10uM” value was -12.1%.

For `CSc1cccc(NC(=S)N(CCN(C)C)C(C)c2ccccn2)c1` (centres unmarked), the “hERG current change (%, negative = inhibition) at 10uM” value is given as -36.2%.

For `COc1cc(-c2nc3ccccn3c2NCC2CCCO2)ccc1O` (centres unmarked), the “hERG current change (%, negative = inhibition) at 10uM” value came to -17.9%.

`C#CC[N+](CC)(CC)CC#Cc1ccccc1.[Br-]`: the “hERG current change (%, negative = inhibition) at 10uM” value was determined as 9.22%.

For `Cc1cccc(NC(=O)CN2CCN(CC(=O)Nc3cccc(C)c3)CC2)c1`, the “hERG current change (%, negative = inhibition) at 10uM” value is -63.7%.

Turning to `NC(=O)c1c(NC(=O)CSc2nc3c(c(C(F)(F)F)n2)CCc2ccccc2-3)sc2c1CCCC2`, the “hERG current change (%, negative = inhibition) at 10uM” value is recorded as -1.81%.

With `CC(C)(C)c1ccc(C(=O)NCc2ccc(Cl)cc2)cc1`, the “hERG current change (%, negative = inhibition) at 10uM” value is on record as 12.6%.

In the case of `O=C(/C=C/c1ccco1)N/C(=C\c1ccccc1)C(=O)NCCc1nc2ccccc2[nH]1`, the “hERG current change (%, negative = inhibition) at 10uM” value is recorded as -46.3%.

For `Br.COc1cccc(C(=O)Cn2c(=N)n(C)c3ccccc32)c1`, the “hERG current change (%, negative = inhibition) at 10uM” value worked out at -27.2%.

As to `CCOC(=O)/C(=C/c1c(C)n(C)c2ccc([N+](=O)[O-])cc12)C(C)=O`, the “hERG current change (%, negative = inhibition) at 10uM” value came out at -19.6%.

For the molecule `O=C(COc1cc(F)ccc1[N+](=O)[O-])Nc1ccc(N2CCOCC2)cc1`, the “hERG current change (%, negative = inhibition) at 10uM” value is listed as 7.65%.

`Cc1cc(=O)[nH]c(SCC(=O)Nc2ccc(S(=O)(=O)N3CCCCC3)cc2)n1`: the “hERG current change (%, negative = inhibition) at 10uM” value was -6.37%.

`CC(=O)N(C)C1=C(O)c2ccccc2C(=O)C1=O`: the “hERG current change (%, negative = inhibition) at 10uM” value was found to be 22.3%.

As for `COc1cccc(NC(=O)CN2C(=O)COc3ccc(S(=O)(=O)N4CCOCC4)cc32)c1`, the “hERG current change (%, negative = inhibition) at 10uM” value is on record as 15.6%.

Consider `O=C(CN(C(=O)c1csnn1)c1ccc(F)c(Cl)c1)NCc1ccc(F)cc1`, for which the “hERG current change (%, negative = inhibition) at 10uM” value is reported as 7.3%.

On to `Cc1ccsc1C(=O)C1CCCN(Cc2cc(F)ccc2-n2cccn2)C1` (centres unmarked), for which the “hERG current change (%, negative = inhibition) at 10uM” value is reported as -82.9%.

Turning to `CC1CCN(CCC(=O)N/N=C/c2ccc([N+](=O)[O-])cc2)CC1`, the “hERG current change (%, negative = inhibition) at 10uM” value is listed as -70%.

As for `Cc1[nH]c2ccccc2c1C(=O)C(=O)NCC1CCCO1` (centres unmarked), the “hERG current change (%, negative = inhibition) at 10uM” value came to 6.3%.

With `CS(=O)(=O)c1ccc(NCCc2ccccn2)c([N+](=O)[O-])c1`, the “hERG current change (%, negative = inhibition) at 10uM” value turned out to be -22.7%.

On to `O=C(OCC(=O)N1CCN(C(=O)c2ccco2)CC1)c1cc(-c2ccco2)nc2ccccc12`, for which the “hERG current change (%, negative = inhibition) at 10uM” value is -69.7%.

Turning to `O=C(O)C(Cc1c[nH]c2ccccc12)NS(=O)(=O)c1ccc(Br)cc1` (centres unmarked), the “hERG current change (%, negative = inhibition) at 10uM” value turned out to be 8.36%.
